Structures are written as SMILES. The whole screen tested about 380,000 compounds, of which about 4,000 (1.1%) were called active. Another 3% or so got no clear call; they are omitted. The entries come from a sample that favours actives as a whole. Values without a mark were called inactive. Calls come from the whole dose curve; as a rule, active = well fitted activation curve with a large enough effect; inconclusive = small, poorly fitted or top-dose-only effect; inactive = no such curve, though single readings can be large or run the other way.
Potency is the fitted concentration of half-maximal effect.

This assay can be described thus: qHTS Assay to Identify Small Molecule Activators of BRCA1 Expression. Note: nearly all actives have a fitted effect of over 80% in size. As to conditions: MCF7-BRCA1-FFLuc reporter, luminescence, 48 h; series mostly up to 46.1 µM; activation: at the top concentration. A digest of the protocol:
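48 h compound treatment of MCF7-BRCA1-FFLuc cells (phenol-red free MEM, 37 °C), then 15 min with luciferase substrate and luminescence imaging.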
Take `CCOc1ccc(OCC)c(NS(=O)(=O)c2ccc3[nH]c(=O)ccc3c2)c1`: the “activation” value was 9%.
Take `C=C1C=C(C(F)F)n2ncc(C(=O)NCCc3ccccc3OC)c2N1`: the “activation” value was -8.16%.
Still for that read-out and setting: the same measure for `CCn1c(CNC(=O)C23CC4CC(CC(C4)C2)C3)nnc1SCC(=O)Nc1ccc(OC)cc1`: 22%; for `CCOC(=O)CSc1nnc(CNc2ccc(F)cc2)o1`: -0.722%.
For `Cc1cc2nc(SCCN3CCOCC3)[nH]c2cc1C`, the Potency is 4.47 µM (active).
With `Cc1nn(C)cc1C(=O)NNC(=S)Nc1ccc(Cl)cc1`, the “activation” value was 0.773%.
As to `Cc1cc(C(=O)Nc2nnc(C3CC3)s2)c(C)s1`, the Potency is 3.55 µM (active).
Regarding `COC(=O)C1=C(c2ccccc2)c2ccccc2S(=O)(=O)N1CC(=O)Nc1ccccc1C(F)(F)F`, the “activation” value is -3.16%.
Consider `COc1ccc(-n2cnc3cc(NCc4ccco4)ccc32)cc1`, for which the Potency was 8.91 µM (active).
In the case of `Cc1ccc(NC(=O)C(c2ccccc2)N2CCN(C(=O)c3ccco3)CC2)cc1` (stereo not given), the “activation” value was 4.49%.
For the compound `Fc1cccc(Cl)c1CSc1ccc(-c2ccco2)nn1`, the Potency is 3.55 µM (active).
In the case of `COc1cccc(C(=O)Nc2ccc3nc4n(c(=O)c3c2)CCCCC4)c1`, the Potency was 4.47 µM (active).
As for `O=C(/C=C/c1ccc(N2CCOCC2)cc1)c1ccccc1`, the Potency was 3.16 µM (active).
Take `COc1cc(OC)c(C(=O)Nc2ccc(N(C)C)cc2)cc1OC`: the Potency was 8.91 µM (active).
For the compound `Cc1[nH]c2ccccc2c1SCC(=O)Nc1nccs1`, the “activation” value was 79.8%.
Still for that read-out and setting: the same measure for `Cc1ccc(C)c(NC(=O)c2ccc(OC(=O)c3ccco3)cc2)c1`: 46.3%.
The same measure, in the same setting: the figure for `CCOC(=O)CC1(NC(=O)c2cc(COc3cncc(Cl)c3)on2)CCCCC1` is -2.02%.
Consider `CCCN(C(=O)Cn1cc(S(=O)(=O)N2CCN(c3ccccc3F)CC2)c2ccccc2c1=O)c1cccc(C)c1`, for which the “activation” value is -2.67%.
On the same count and under the same terms, the same measure for `COc1ccc(Cn2c(C(=O)O)c(CNCCc3cccs3)c3ccc(OC)cc32)cc1`: 0%; for `COc1ccc(N(CC(=O)NC(C)(C)C)C(=O)c2ccco2)cc1`: 1.11%.
Take `CC1(C)C=Cc2c(ccc(C(=O)/C=C/c3ccccc3)c2O)O1`: the “activation” value is 37.3%.
On the same count and under the same terms, the figure for `COc1ccc(Cn2c(C)c(C)c(C#N)c2NC(=O)Nc2ccc(F)cc2)cc1` is 0%.
Same read-out and setting: the same measure for `CCOc1ccc(NC(=O)CSc2nnc3c(n2)[nH]c2ccc(S(=O)(=O)N4CCOCC4)cc23)cc1`: 8.86%; for `Cc1oc2ncnc(N3CCCCC3)c2c1C(=O)N1CCN(c2cccc(Cl)c2)CC1`: -29.6%.
For `C/C(=N/NC(=O)c1ccc(NC(=O)c2ccc(F)cc2)cc1)c1ccccc1`, the Potency was 12.6 µM (active).
Take `Cc1ccc(-n2c(C)cc(/C=C(\C#N)C(=O)NCC3CCCO3)c2C)cc1` (stereo not given): the Potency was 2.51 µM (active).
In the case of `O=C(NCCc1ccccc1)Oc1ccc(Cl)cc1`, the Potency is 12.6 µM (active).
For the compound `COc1ccccc1C(=O)Nn1cnnc1`, the Potency result was “inactive”.
As for `Cn1c(=O)c2c(-c3ccccc3Br)n(Cc3ccccc3)cc2n(C)c1=O`, the “activation” value was -2.04%.
In the case of `O=C(Nc1ccc(Br)cc1)c1ccc(Br)c(S(=O)(=O)NCc2ccccc2)c1`, the “activation” value was -67%.
Still for that read-out and setting: the same measure for `Cc1ccc(-c2nc3ccccn3c2Nc2ccc(F)cc2)o1`: 23.2%.
Take `CCn1c(=O)c2cc(C(=O)NCCc3ccc(Cl)cc3)sc2c2ccccc21`: the “activation” value was -7.3%.
On the same count and under the same terms, the figure for `O=C1N(Cc2ccccc2)c2ccc(Cl)cc2C1(O)c1c[nH]c2ccccc12` (stereo not given) is -30.5%.
For the compound `CCN(C(=O)c1sc2cc(OC)ccc2c1Cl)c1ccccc1`, the “activation” value was -24.9%.
Same read-out and setting: the figure for `COc1ccc(CCNC(=O)CCCn2c(=O)c3ccccc3n(Cc3ccc(C)cc3)c2=O)cc1OC` is 4.93%.
On to `CCOC(=O)Cc1ccc(NC(=O)Nc2c[nH]c(=O)[nH]c2=O)cc1`, for which the “activation” value was 9.34%.
Still for that read-out and setting: the figure for `CCOc1ccc(CCNC(=O)c2c(C)oc3ncn(C)c(=O)c23)cc1` is 3.41%; for `O=C1N/C(=N\N=C\c2ccco2)SC1Cc1ccc(F)cc1` (stereo not given) it is -4.99%.
Turning to `CC(=O)C1=C(C)NC(=O)NC1c1ccc2c(c1)OCO2` (stereo not given), the “activation” value was -1.73%.
On the same count and under the same terms, the same measure for `O=C(NCC12CC3CC(CC(C3)C1)C2)c1cc2nc(-c3ccccc3)cc(C(F)(F)F)n2n1`: 4.13%.
In the case of `COc1cc2nc(Cl)nc(NC3CC3)c2cc1OC`, the “activation” value is 0%.
Still for that read-out and setting: the figure for `CN(C)S(=O)(=O)c1cc(C(=O)Nc2ccn(C)n2)c(Cl)cc1Cl` is -1.4%.
For `Cc1ccc(-c2noc(-c3ccccc3C(=O)NCC3CCCO3)n2)cc1` (stereo not given), the “activation” value was 10.2%.
On to `O=C(Cc1cccc2ccccc12)Nc1ccc2oc(-c3ccccc3)nc2c1`, for which the Potency is 11.2 µM (active).
`COc1cccc(NC(=O)CN(C)C(C)C(=O)Nc2ccc(C#N)cc2)c1` (stereo not given): the “activation” value is -16.1%.
Turning to `COc1cc2nc(SCc3ccc(F)cc3)n3nc(CCn4c(C)nc5ccccc54)nc3c2cc1OC`, the “activation” value is 9.42%.
Regarding `Cc1ccnc(NC(=O)CCC(=O)N(CC(=O)NCc2ccccc2)Cc2ccco2)c1`, the “activation” value was -1.62%.
Still for that read-out and setting: the same measure for `OC(COc1ccc2ccccc2c1)Cn1cncn1` (stereo not given): 3.96%; for `CCn1cc(C(=O)NCCc2ccccc2)c(=O)c2cc(S(=O)(=O)N3CCCCCC3)ccc21`: 21.6%.
As for `O=C(NC(Cc1c[nH]c2ccccc12)C(=O)N/N=C/c1ccc(Br)cc1)c1cccs1` (stereo not given), the “activation” value was -83.7%.
The same measure, in the same setting: the figure for `N#Cc1nc(/C=C/c2ccc(F)cc2)oc1NCc1ccc(F)cc1` is 4.74%; for `Cc1ccc(-c2nc(=N)sn2Cc2ccccc2)cc1` it is 0%; for `COc1ccc(-c2noc(CSc3nc4ccc(C)cc4[nH]3)n2)cc1` it is -20.9%.
With `COc1cccc(CNC(=O)c2cc(=O)[nH]c3ccc(S(=O)(=O)N4CCCCC4)cc23)c1`, the “activation” value is 3.87%.
Regarding `CCCCn1c(CNC(=O)C23CC4CC(CC(C4)C2)C3)nnc1SCC(=O)Nc1ccc(C)cc1`, the “activation” value was -13.4%.
Take `CC(=O)c1ccc(NC(=S)NC(=O)CC(C)C)cc1`: the Potency was 7.94 µM (active).
Regarding `CC(=O)Nc1ccc(NC(=O)CN2CCCC(C)C2)c(Cl)c1` (stereo not given), the Potency was 11.2 µM (active).
Turning to `CC(C)Cc1cc(C(=O)NCCc2ccccc2)no1`, the Potency was 5.01 µM (active).
In the case of `CC(C)(C)NC(=O)Cn1nnc(-c2ccccc2Cl)n1`, the Potency is 12.6 µM (active).
Consider `C(=Nc1ccc(/C=C/c2ccnc3ccccc23)cc1)c1cc2c3c(c1)CCCN3CCC2`, for which the “activation” value was 5.17%.
Still for that read-out and setting: the figure for `COc1cccc(NC(=O)CSc2cc(=O)n(C)c3ccc(Cl)cc23)c1` is 13.2%; for `O=C(Nc1c(-c2ccc(F)cc2)nc2ccccn12)c1cccc(F)c1` it is -21.3%; for `COc1ccc(Cn2c(=O)[nH]c3cc(C(=O)N4CCN(C(=O)c5ccco5)CC4)ccc3c2=O)cc1` it is -22.8%.
For `CN(C)C1=C2C=CC=CC2/C(=C2/C=Cc3ccccc32)C=C1` (stereo not given), the “activation” value was -38.7%.
As to `Cc1cccc(N2O[C@H]3C=CC2CCCC3)n1`, the “activation” value was 8.96%.
Same read-out and setting: the figure for `COc1ccc(C2NC(=O)N(C)C3=C2C(=O)N(c2ccc(C(=O)O)cc2)C3)cc1` (stereo not given) is 8.52%.
Consider `O=C(c1[nH]ncc1-c1ccc(Cl)cc1)C1CO1` (stereo not given), for which the “activation” value was -20%.
Turning to `COc1ccc(/C=C/C(=O)Nc2ccc(C34CC5CC(CC(O)(C5)C3)C4)cc2)cc1OC`, the “activation” value was -26.3%.
For the compound `COc1ccccc1C(=O)OCc1cc(=O)n2nc(-c3cccs3)sc2n1`, the “activation” value is -16.9%.
With `Cc1sc(NC(=O)C2=COCCO2)c(C#N)c1C`, the Potency is 12.6 µM (active).
For `O=C(NCCOc1ccccc1Cl)C(=O)Nc1ccccc1`, the “activation” value was -41.6%.
Consider `C/C=C/NNC(=O)Cc1ccc(OC)cc1`, for which the “activation” value was -35.7%.
Turning to `COCCN(C(=O)c1ccco1)c1nnc(-c2ccc(OC)cc2)s1`, the Potency is 7.08 µM (active).
`O=C(Nc1cccc([N+](=O)[O-])c1)N1CCc2ccccc2C1`: the Potency was 10 µM (active).
`CCOC(=O)c1ccc(N2C(=O)c3n[nH]c(-c4ccco4)c3C2c2ccc(O)cc2)cc1` (stereo not given): the “activation” value is -71.7%.
On the same count and under the same terms, the figure for `Cn1c(CCN2CCN(c3ccccn3)CC2)nc2cc(NS(=O)(=O)c3ccc(F)cc3)ccc21` is -8.24%.
Regarding `COCCn1c(SCC(=O)c2cc(C)ccc2C)nc2cc(C(=O)NC3CCCC3)ccc2c1=O`, the “activation” value was 8.48%.
Take `CC1=C(C(=O)OCc2ccc(C)cc2)C(c2ccccc2Cl)CC(=O)N1` (stereo not given): the “activation” value is -3.29%.
The same measure, in the same setting: the figure for `COc1ccc(-c2nc3ccccc3s2)cc1NC(=O)COc1ccccc1C` is 0%; for `Cc1ccc(-c2nn3c(=O)cc(CN4CCN(C(=O)Nc5cccc(C(F)(F)F)c5)CC4)nc3s2)cc1` it is 0.612%; for `CCc1ccccc1NC(=O)Cn1c(=O)n(-c2cccc(C)c2)c(=O)c2c1c1cc(OC)ccc1n2C` it is -19%.
Same read-out and setting: the same measure for `COc1ccc(CCNc2ncnc3onc(-c4ccc(Cl)cc4)c23)c(OC)c1`: -32.5%.
Consider `C=CCn1c(SCc2nnc(-c3ccccc3)o2)nnc1C(O)c1ccccc1` (stereo not given), for which the “activation” value was 1.72%.
Still for that read-out and setting: the same measure for `Cc1ccc(S(=O)(=O)n2nc(-c3ccc(Cl)cc3)nc2NCc2ccccc2)cc1`: 2.77%.
Consider `Cc1nn2cc(-c3ccc(Cl)cc3)cnc2c1Br`, for which the Potency was 8.91 µM (active).
For `O=C(COC(=O)C1CC2C=CC1C2)Nc1ccccc1` (stereo not given), the “activation” value was -10.1%.
Same read-out and setting: the figure for `O=C(CC1Oc2ccccc2NC1=O)NCc1ccc(F)cc1` (stereo not given) is 12.5%; for `O=C(Nc1cnn(Cc2ccc(Cl)cc2)c1)C1CCCC1` it is 7.68%.
The same measure, in the same setting: the figure for `CCc1ccc(OCCCn2c(CCCNC(=O)C3CCCCC3)nc3ccccc32)cc1` is 9.55%.
For `O=C(Cc1c[nH]c2ccccc12)N/N=C/c1cccc(F)c1`, the “activation” value was -8.13%.
`O=C(CSc1ccccc1)Nc1nnc(/C=C/c2ccccc2)s1`: the “activation” value was 70.1%.
Regarding `Cc1ccc(O)c(NC(=O)c2cc(-c3ccco3)on2)c1`, the Potency was 5.62 µM (active).
On to `CCC(=O)N1CCc2cc(CNC(=O)Nc3ccccc3Cl)ccc21`, for which the “activation” value was 0%.
Still for that read-out and setting: the same measure for `COc1ccc(CCNC(=O)C(=O)Nc2ccc3nc4n(c(=O)c3c2)CCCCC4)cc1OC`: 42.2%.
Turning to `Cc1[nH]c2ccccc2c1C(c1ccccc1)c1cccs1` (stereo not given), the “activation” value was -62.9%.
Turning to `O=C(Cn1c(=O)n(-c2ccc(F)cc2)c(=O)c2sc3ccccc3c21)NC1CCCC1`, the “activation” value was -12.4%.
The same measure, in the same setting: the figure for `Cn1c(=O)cc(OCC(=O)N2CCN(c3ccccc3)CC2)c2ccccc21` is 0.73%; for `CCCN(CCC)S(=O)(=O)c1ccc(C(=O)Nc2sc3c(c2C(=O)OC)CCN(CC)C3)cc1` it is -3.04%; for `CCc1ccc2nc(Nc3ncc(C(C)=O)c(C)n3)nc(C)c2c1` it is 0.142%.
The same measure, in the same setting: the same measure for `Cc1cc(/C=C2/SC(=O)N(CC(=O)N3CCCC3)C2=O)ccc1N1CCOCC1`: 24.6%.
For `CCc1nnc(NC(=O)C2CCCN2S(=O)(=O)c2ccccc2)s1` (stereo not given), the “activation” value was 1.72%.
Still for that read-out and setting: the same measure for `CCOc1ccc(NC(=O)Cn2c(=O)n(CCCC(=O)NCc3ccc4c(c3)OCO4)c(=O)c3ccccc32)cc1`: 7.21%.
The same measure, in the same setting: the figure for `O=c1cc2nc(-c3ccccc3)nc(SCCOc3ccc(Cl)cc3)n2[nH]1` is 11.2%; for `Cc1ccc(S(=O)(=O)c2c(Nc3cccc(Cl)c3)sc(C(=O)c3ccc4c(c3)OCO4)c2N)cc1` it is -20.3%; for `O=C(NCc1ccco1)c1sc2cccc(F)c2c1Cl` it is 60.2%.
